Data from PubChem BioAssay AID1159580 (chemical genetic matrix, 2015).
Values joined by “and” are separate entries in the source; they are usually repeats but may differ in a detail not shown here. Equal entries are not always repeated. The campaign covered roughly 5,500 compounds. About 2,000 (36%) were called active. Another 18% or so got no clear call; they are omitted. Rule as the data show it: active = normalized growth mostly below about 0.91 (no sharp cut-off); inconclusive = no clear call, values can overlap the other calls; inactive = mostly above about 0.92. The list shows a part of the results.

Experiment: chemical genetic growth profiling, strain panel (AID 1159580);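 also: tested at 20 µM; growth read once vehicle control cultures reached saturation at 30 °C; 1 = growth at the plate median or of vehicle wells; lower values mean less growth of the strain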
Conditions: S. cerevisiae deletion strains, growth OD

Measured: normalized growth

COc1cc2c(cc1OC)[C@@H]1C(=O)c3ccc(OC)c(CC=C(C)C)c3O[C@@H]1CO2
inactive: locus YAL013W, strain DEP1, active compounds read low 1.03 | locus YAL021C, strain ccr4, active compounds read low 1.06 | locus YAL026C, strain drs2, active compounds read low 1.04 | locus YAL030W, strain snc1, active compounds read low 1.02 | locus YBL061C, strain skt5, active compounds read low 1.02 | locus YBR009C, strain hhf1, active compounds read low 1.01 | locus YBR021W, strain FUR4, active compounds read low 1.03 | locus YBR023C, strain chs3, active compounds read low 1.02 | locus YBR171W, strain sec66, active compounds read low 1.05 | locus YBR229C, strain ROT2, active compounds read low 1.02 | locus YBR231C, strain swc5, active compounds read low 1.05 | locus YBR279W, strain paf1, active compounds read low 1.01 | locus YCL011C, strain gbp2, active compounds read low 1.02 | locus YCL016C, strain dcc1, active compounds read low 1.02 | locus YCL029C, strain bik1, active compounds read low 1.02 | locus YCL061C, strain MRC1, active compounds read low 0.987 | locus YCL069W, strain vba3, active compounds read low 1.03 | locus YCR088W, strain abp1, active compounds read low 1.02 | locus YDL005C, strain med2, active compounds read low 1.02 | locus YDL035C, strain GPR1, active compounds read low 1.06 | locus YDL040C, strain nat1, active compounds read low 1.02 | locus YDL074C, strain BRE1, active compounds read low 1.05 | locus YDL101C, strain DUN1, active compounds read low 1.01 | locus YDL185W, strain tfp1, active compounds read low 1.02 | locus YDL192W, strain arf1, active compounds read low 1.04 | locus YDR001C, strain nth1, active compounds read low 1.02 | locus YDR069C, strain doa4, active compounds read low 1.03 | locus YDR101C, strain arx1, active compounds read low 1.03 | locus YDR137W, strain rgp1, active compounds read low 0.892 | locus YDR159W, strain sac3, active compounds read low 1.02 | locus YDR162C, strain NBP2, active compounds read low 1.01 | locus YDR195W, strain ref2 1.06 | locus YDR297W, strain sur2, active compounds read low 1.02 | locus YDR318W, strain mcm21, active compounds read low 1.01 | locus YDR334W, strain swr1, active compounds read low 1.02 | locus YDR335W, strain msn5, active compounds read low 1.03 | locus YDR388W, active compounds read low 1.02 | locus YDR392W, strain spt3, active compounds read low 0.813 | locus YDR502C, strain sam2, active compounds read low 1.01 | locus YEL003W, strain gim4, active compounds read low 1.03 | locus YEL037C, strain rad23, active compounds read low 1.01 | locus YEL061C, strain CIN8 (second series), active compounds read low 1.03 | locus YEL061C, strain CIN8, active compounds read low 1.04 | locus YER015W, strain faa2, active compounds read low 1.04 | locus YER016W, strain bim1, active compounds read low 1.03 | locus YER110C, active compounds read low 1 | locus YER111C, strain swi4, active compounds read low 1.02 | locus YER155C, strain BEM2 (second series), active compounds read low 1.03 | locus YER155C, strain BEM2, active compounds read low 0.993 | locus YER167W, strain BCK2, active compounds read low 1.01 | locus YFR010W, strain ubp6, active compounds read low 1.03 | locus YGL078C, strain dbp3, active compounds read low 1.01 | locus YGL086W, strain mad1, active compounds read low 0.999 | locus YGL167C, strain pmr1, active compounds read low 1.03 | locus YGL173C, strain kem1, active compounds read low 1.04 | locus YGL227W, strain vid30, active compounds read low 1.03 | locus YGL240W, strain doc1, active compounds read low 1.03 | locus YGL248W, strain PDE1, active compounds read low 1.02 | locus YGL253W, strain hxk2, active compounds read low 1.04 | locus YGR078C, strain PAC10, active compounds read low 1.05 | locus YGR135W, strain pre9, active compounds read low 1.02 | locus YGR252W, strain gcn5, active compounds read low 0.994 | locus YHR013C, strain ard1, active compounds read low 1.14 | locus YHR027C, strain rpn1, active compounds read low 1.03 | locus YHR030C, strain SLT2, active compounds read low 1.02 and 1.03 | locus YHR079C, strain IRE1 (second series), active compounds read low 0.997 | locus YHR079C, strain IRE1, active compounds read low 1.02 | locus YHR094C, strain hxt1, active compounds read low 1.01 | locus YHR129C, strain ARP1, active compounds read low 1.04 | locus YHR142W, strain chs7, active compounds read low 1.01 | locus YHR200W, strain rpn10, active compounds read low 1.01 | locus YIL066C, strain RNR3, active compounds read low 1.01 | locus YIL073C, strain SPO22, active compounds read low 1.1 | locus YIL125W, strain kgd1, active compounds read low 0.995 | locus YIR030C, strain dcg1, active compounds read low 0.998 | locus YJL092W, strain hpr5, active compounds read low 1.03 | locus YJL095W, strain BCK1 (second series), active compounds read low 1.02 | locus YJL095W, strain BCK1, active compounds read low 1.04 and 1.05 | locus YJL115W, strain asf1, active compounds read low 1.03 | locus YJL129C, strain trk1, active compounds read low 0.953 | locus YJL134W, strain LCB3, active compounds read low 1.02 | locus YJL154C, strain vps35, active compounds read low 1.03 | locus YJL164C, strain tpk1, active compounds read low 1 | locus YJL166W, strain qcr8, active compounds read low 1.03 | locus YJL168C, strain set2, active compounds read low 1 | locus YJL187C, strain SWE1 (second series), active compounds read low 1 | locus YJL187C, strain SWE1, active compounds read low 1.04 | locus YJR066W, strain TOR1, active compounds read low 0.982 | locus YKL009W, strain mrt4, active compounds read low 1.04 | locus YKL068W, active compounds read low 0.999 | locus YKL085W, strain MDH1 (second series), active compounds read low 0.999 | locus YKL085W, strain MDH1, active compounds read low 0.999 | locus YKL160W, strain elf1, active compounds read low 1.02 | locus YKL190W, strain CNB1, active compounds read low 1.04 | locus YKR001C, strain vps1, active compounds read low 0.934 | locus YKR026C, strain gcn3, active compounds read low 1 | locus YKR091W, strain srl3, active compounds read low 1.02 | locus YLL001W, strain dnm1, active compounds read low 1.03 | locus YLL026W, active compounds read low 1.03 | locus YLL041C, strain sdh2, active compounds read low 1.02 | locus YLR027C, strain aat2, active compounds read low 1.02 | locus YLR039C, strain RIC1, active compounds read low 0.846 | locus YLR058C, strain SHM2, active compounds read low 1 | locus YLR102C, strain apc9, active compounds read low 1.01 | locus YLR113W, strain HOG1, active compounds read low 0.988 | locus YLR221C, strain rsa3, active compounds read low 1.01 | locus YLR258W, strain gsy2, active compounds read low 1.03 | locus YLR262C, strain YPT6 (second series), active compounds read low 0.91 | locus YLR268W, strain sec22, active compounds read low 1.05 | locus YLR320W, strain mms22, active compounds read low 1.02 | locus YLR330W, strain CHS5, active compounds read low 1.01 | locus YLR342W, strain FKS1, active compounds read low 1.02 | locus YLR357W, strain rsc2, active compounds read low 1.02 | locus YLR370C, strain arc18, active compounds read low 1.02 | locus YLR371W, strain rom2, active compounds read low 1.04 | locus YLR384C, strain iki3, active compounds read low 1.02 | locus YLR418C, strain cdc73, active compounds read low 1.01 | locus YML016C, strain PPZ1, active compounds read low 1.01 | locus YML032C, strain rad52, active compounds read low 1 | locus YML120C, strain ndi1, active compounds read low 1.01 | locus YML124C, strain tub3, active compounds read low 1.01 | locus YMR058W, strain fet3, active compounds read low 1.03 | locus YMR078C, strain ctf18, active compounds read low 1.01 | locus YMR125W, strain sto1, active compounds read low 1.03 | locus YMR129W, active compounds read low 1.02 | locus YMR205C, strain PFK2, active compounds read low 0.993 | locus YMR223W, strain ubp8, active compounds read low 1.02 | locus YMR231W, strain pep5, active compounds read low 1.02 | locus YMR263W, strain SAP30, active compounds read low 1.03 | locus YMR307W, strain GAS1, active compounds read low 1.08 | locus YNL067W, strain RPL9B, active compounds read low 1.04 | locus YNL071W, strain lat1, active compounds read low 1.01 | locus YNL153C, strain GIM3, active compounds read low 1.04 | locus YNL183C, strain NPR1, active compounds read low 0.974 | locus YNL209W, strain ssb2, active compounds read low 1.03 | locus YNL233W, strain BNI4, active compounds read low 0.984 | locus YNL248C, strain rpa49, active compounds read low 1.05 | locus YNL250W, strain rad50, active compounds read low 0.961 | locus YNL271C, strain bni1, active compounds read low 1.01 | locus YNL298W, strain CLA4, active compounds read low 1.01 | locus YNL307C, strain MCK1, active compounds read low 0.999 | locus YNL322C, strain KRE1 (second series), active compounds read low 1.01 | locus YNL322C, strain KRE1, active compounds read low 1.02 | locus YNR049C, strain mso1, active compounds read low 1.04 | locus YNR052C, strain pop2, active compounds read low 1.03 | locus YOL012C, strain htz1 1.26 | locus YOL147C, strain pex11, active compounds read low 1 | locus YOR001W, strain rrp6, active compounds read low 1.04 | locus YOR061W, strain CKA2, active compounds read low 1.02 | locus YOR069W, strain VPS5, active compounds read low 1.01 | locus YOR070C, strain gyp1, active compounds read low 1.02 | locus YOR080W, strain dia2, active compounds read low 1.04 | locus YOR083W, strain WHI5, active compounds read low 1.02 | locus YOR106W, strain vam3, active compounds read low 1.05 | locus YOR136W, strain idh2, active compounds read low 1.03 | locus YOR144C, strain elg1, active compounds read low 1.01 | locus YOR184W, strain ser1, active compounds read low 1.05 | locus YOR231W, strain MKK1, active compounds read low 1.04 | locus YOR265W, strain rbl2, active compounds read low 1.02 | locus YOR270C, strain vph1, active compounds read low 1.06 | locus YOR290C, strain snf2, active compounds read low 1 | locus YOR316C, strain cot1, active compounds read low 0.992 | locus YPL051W, strain arl3, active compounds read low 1.01 | locus YPL078C, strain atp4, active compounds read low 1.03 | locus YPL106C, strain sse1, active compounds read low 1.1 | locus YPL240C, strain hsp82, active compounds read low 1.02 | locus YPL256C, strain CLN2, active compounds read low 1.03 | locus YPR119W, strain clb2, active compounds read low 1.01 | locus YPR141C, strain kar3, active compounds read low 1 | locus YPR163C, strain tif3, active compounds read low 0.997 | locus YPR167C, strain met16, active compounds read low 1.01 | strain wtn01, active compounds read low 1.01
